The record followed here is PubChem BioAssay (Tox21).

“And” between values parts separate entries of the source, which are not always exact repeats. Equal entries are not always repeated. Results filed as inconclusive are left out. Where a call stands in place of a potency, no number is given. A number with no mark means an inactive call. The source made the active and inactive calls. Calls follow the shape of the dose curve; as a rule, active = well fitted cell-killing curve with a large enough effect in the repeat runs; inconclusive = weak or mixed curves, or effect the other way; inactive = flat fitted curve, though single readings scatter.
Potency is read from the fitted curve at half-maximal effect.

A short description of the assay: qHTS RealTime-Glo MT Cell Viability Assay in HEK293 cells - 24 hour (AID 1224886). Also: nearly all actives have a fitted effect of over 50% in size. As to activity change, negative = cytotoxicity: top concentration of the series differs between compounds. Conditions: RealTime-Glo luminescence; series mostly up to 76.8 µM. An excerpt: National Center for Advancing Translational Sciences [NCATS]
NIH Chemical Genomics Center [NCGC]
U.S. Environmental Protection Agency [EPA]
National Institutes of Environmental Health Sciences [NIEHS]
National Toxicology Program [NTP]
U.S. Food and Drug Administration [FDA]
Measure of cell viability is critical in the cell-base assay. Analysis of cell viability is necessary for the characterization of cell responses to cytotoxic drugs and environmental stress. A RealTime-Glo MT Cell Viability Assay to monitor cell viability in real time of continues cell culture during 40 hours of compound treatment was used to screen Tox21 10K library compounds in Hek293 cells. The RealTime-Glo MT Cell Viability Assay is a nonlytic, homogeneous, bioluminescent method to measure cell viability in real time using a simple, plate-based method. The assay involves adding NanoLuc luciferase and a cell-permeant prosubstrate to cells in culture. Viable cells reduce the proprietary prosubstrate to generate a substrate for NanoLuc luciferase. This substrate diffuses from cells into the surrounding culture medium, where it is rapidly used by the NanoLuc Enzyme to produce a luminescent signal. The signal correlates with the number of viable cells, making the assay well suited for cytotoxicity studies.
Tox21 Assay Protocol Summary:
The mixture of Hek293 cell suspension and reagents were dispensed at 600cells/6 ul/well in 1536-well tissue culture treated black solid bottom plates using a Multidrop dispenser. After the assay plates were incubated at a 37 C/5% CO2 incubator for 5 hours, 23 nL of compounds dissolved in DMSO, positive and negative controls was transferred to the assay plate by a pintool work station. The plates were incubated at 37 C for 40 hours. The luminescence intensity were measured at 0h, 8h, 16h, 24h, 32h and 40h time points using ViewLux plate reader during compound treatment.
(In general: qHTS replaces the single test concentration by a dilution series.)
In the case of `OC(CCN1CCCCC1)(c1ccccc1)C1CC2C=CC1C2` (stereo not given), the Potency entry is “inactive”.
For `CCCc1cc(C(N)=S)ccn1`, the Potency result is “inactive”.
Consider `CC(=O)OCC(CCn1cnc2cnc(N)nc21)COC(C)=O`, for which the Potency entry was “inactive”.
Regarding `CC(=O)CC(C)(C)C1CCCCC1`, the Potency result was “inactive”.
Regarding `O=C[C@H](O)[C@@H](O)[C@H](O)[C@H](O)CO`, the Potency entry is “inactive”.
For `CCn1nc(C(=O)O)c(=O)c2cc3c(cc21)OCO3`, the Potency result is “inactive”.
Still for that read-out and setting: in the case of `CN1CCN(c2cc3c(cc2F)c(=O)c(C(=O)O)cn3-c2ccc(F)cc2)CC1` it was “inactive”; in that of `c1ccc([C@H]2CN3CCSC3=N2)cc1`, “inactive”.
With `Cc1ccc(C#N)cc1`, the Potency entry is “inactive”.
Regarding `CC(C[N+](C)(C)C)OC(N)=O` (stereo not given), the Potency entry is “inactive”.
For `CCOC(=O)c1ccc(C)cc1`, the Potency result is “inactive”.
For the compound `CCn1ccnc1CC1COc2ccccc2O1` (stereo not given), the Potency result is “inactive”.
Regarding `N=C(N)c1ccc2cc(OC(=O)c3ccc(N=C(N)N)cc3)ccc2c1`, the Potency entry is “inactive”.
Take `N[C@@H](C(=O)N[C@@H]1C(=O)N2C(C(=O)O)=C(Cl)CS[C@H]12)c1ccccc1`: the activity change, negative = cytotoxicity is 7.93% [at 6.97 µM].
For `O=C(O)Cc1ccc(CCNS(=O)(=O)c2ccc(Cl)cc2)cc1`, the Potency result is “inactive”.
`C1OCOCO1`: the Potency result was “inactive”.
Same read-out and setting: the value for `CS(=O)(=O)O` was “inactive”.
On the same count and under the same terms, in the case of `OCCCC1CCCCC1` it was “inactive”.
For the compound `CCc1nccnc1CC`, the activity change, negative = cytotoxicity is 6.29% [at 15.8 µM].
Take `CCOC(=O)CCC(C)=O`: the Potency entry is “inactive”.
As for `CC1(C)CO[C@@H](CC(=O)O)CN1`, the Potency entry was “inactive”.
On to `O=c1cc(CO)occ1O`, for which the Potency result is “inactive”.
On to `c1cnc(N2CCN(Cc3ccc4c(c3)OCO4)CC2)nc1`, for which the Potency result was “inactive”.
For `CC[N+](C)(C)c1cccc(O)c1`, the Potency entry is “inactive”.
On to `Cc1ccc(=O)n(-c2ccccc2)c1`, for which the Potency result is “inactive”.
As for `CCc1cccc2c(CCO)c[nH]c12`, the Potency result is “inactive”.
Turning to `CCOC(=O)CC(C)=O`, the Potency result was “inactive”.
Turning to `CN(C)CCCN1c2ccccc2CCc2ccc(Cl)cc21`, the Potency was 38.9 µM (active) and 21.3 µM (active).
Same read-out and setting: in the case of `Cc1[nH]c(=O)c(C#N)cc1-c1ccc2nccn2c1` it was “inactive”.
On to `Cn1c(N)c(N=O)c(=O)n(C)c1=O`, for which the Potency result was “inactive”.
For the compound `CN1CC(=O)NC1=N`, the Potency entry is “inactive”.
`CCN(Cc1ccncc1)C(=O)C(CO)c1ccccc1` (stereo not given): the Potency result is “inactive”.
Turning to `CC(=O)CC(C)C`, the Potency result is “inactive”.
`Cc1sccc1Br`: the Potency result is “inactive”.
The same measure, in the same setting: the value for `N=C(N)c1ccc(OCCCOc2ccc(C(=N)N)cc2)cc1` was “inactive”; that for `CCCN1CCCC[C@H]1C(=O)Nc1c(C)cccc1C` was “inactive”; that for `C/C=C(\C)C#N` was “inactive”.
Consider `CCCCCCCCCCCCCCCCC`, for which the Potency entry was “inactive”.
With `C[C@H](NC(CCc1ccccc1)C(=O)O)C(=O)N1CCC[C@H]1C(=O)O` (stereo not given in full), the Potency entry is “inactive”.
As for `COC(C)(C)CCCC(C)CC=O` (stereo not given), the Potency result is “inactive”.
